This is an account of results in PubChem BioAssay (NCATS).

Where “and” joins values, the source holds several entries; their conditions need not be identical. Equal values may be shown once. Records with an inconclusive call do not appear. Calls of active or inactive are those of the source. Unless noted, calls follow the shape of the dose curve; as a rule, active = well fitted curve in the direction sought with a large enough effect; inconclusive = small, poorly fitted or top-dose-only effect, or another doubt; inactive = no such curve, though single readings can be large; an effect the other way counts as inactive or inconclusive.

The test system of assay [1] is Zika virus NS2B-NS3 protease (linked construct). Kind of assay: Primary screen NINDS Rhodamine qHTS for Zika virus inhibitors (AID 1347160). Also: nearly all actives have a fitted effect of over 55% in size. In a few lines:
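Purified linked NS2B-NS3 protease (NS2B hydrophilic domain joined to NS3 protease by flexible linker), 25 nM in 10 mM Tris-HCl pH 8.0, 0.01% Tween 20. Compounds titrated, 15 min preincubation at room temperature; 1.5 microM Rhodamine110 substrate, FITC fluorescence change over 15 min.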
(In general: In qHTS, concentration-response curves come from the screen itself.)

The target of assay [2] is Calcium and integrin-binding protein 1 (Homo sapiens) (UniProt Q99828). Kind of assay: Primary qHTS for Identification of Calcium Integrin Binding Protein 1 (CIB1) Competitor (AID 1508620). Also: top concentration of the series differs between compounds; % is scaled to controls: 0 for no effect and ±100 for the full control effect. An outline of the steps: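 Fluorescence polarization competition: GST-tagged CIB1 (1 uM final) preincubated with compound 15 min at room temperature, then FITC-labelled alphaIIb peptide (100 nM final) added. After 15 min at room temperature, polarization read at Ex 480/Em 540.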

The nature of assay [3]: Primary qHTS for inhibitors of nuclear receptor binding SET domain protein 2 (NSD2) in an isogenic RCH-ACV NSD2 p.E1099K mutant (9B) (AID 1645876). Also: nearly all actives have a fitted effect of over 70% in size. Also: potency is read from the fitted curve at half-maximal effect.
Assay [4] can be described thus: Primary qHTS for inhibitors of nuclear receptor binding SET domain protein 2 (NSD2) in an RCH-ACV wild type WT cells (2C) (AID 1645877). Also: potency is read from the fitted curve at half-maximal effect; nearly all actives have a fitted effect of over 70% in size.
Assay [5] has as its target Phospholipid hydroperoxide glutathione peroxidase GPX4 (Homo sapiens) (UniProt P36969). Kind of assay: Primary qHTS Assay for Inhibitors of Recombinant Selenoprotein Glutathione Peroxidase 4 (GPX4) (AID 1845192). Also: nearly all actives have a fitted effect of over 65% in size. Also: potency is read from the fitted curve at half-maximal effect. The conditions noted are these: outcome: dose series up to 50 µM unless noted. An outline of the steps:
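GR-coupled assay: recombinant GPX4 preincubated 30 min with compound at room temperature; final 200 nM GPX4, 1 mM GSH, 0.5 mM cumene hydroperoxide, 0.5 mM NADPH, 100 nM GR, 0.01% BSA, pH 7.5 Tris. NADPH fluorescence (340/450 nm) read at 0 and 15 min.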

The target in assay [6] is Luciferin 4-monooxygenase (Photinus pyralis) (UniProt P08659). Kind of assay: Primary firefly luciferase (FLuc) qHTS assay for identification of artifact compounds. (AID 1845220). Also: nearly all actives have a fitted effect of over 60% in size. In a few lines: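 Titrated compounds were incubated 15 min at RT, protected from light, with luciferin and ATP at 10 uM; reaction started with 10 nM FLuc, luminescence imaged at 5 min, and concentration-response fitted by Hill equation.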

Assay [7] concerns Nanoluciferase (engineered Oplophorus gracilirostris luciferase). Kind of assay: Primary Nanoluciferase (NLuc) qHTS assay for identification of artifact compounds. (AID 1845222).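 Also: NLuc secreted into diluted conditioned medium of S16 cells; 0% = DMSO and -100% = no enzyme.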 An outline of the steps: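 qHTS format, against NLuc in S16 cell-conditioned medium. Nano-Glo substrate 1:100 was added after 15 min at room temperature. Luminescence was taken after a further 5 min.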

Assay [8] in a line: Primary redox qHTS assay for identification of artifact compounds. (AID 1845223).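 Also: 0% = DMSO and 100% = reference compound.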 An outline of the steps:
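Amplex Red (25 uM) and HRP (250 mU/mL) in HBSS, with compounds for 15 min, then 250 uM DTT for 30 min, room temperature, dark. Fluorescence 525/598 nm read; normalized to DMSO and 10 uM DA3003; Hill fit.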

The test system of assay [9] is HaCat. Kind of assay: Cytotoxic Profiling of Annotated Libraries Using Quantitative High-Throughput Screening (AID 1296008). Also: nearly all actives have a fitted effect of over 60% in size. Also: potency is read from the fitted curve at half-maximal effect. As to max response: % is scaled to controls: 0 for no effect and ±100 for the full control effect. As to conditions: Five cell lines viability, CellTiter-Glo ATP luminescence, 48-72 h; max response: stronger effect = lower value. An outline of the steps:
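Cells exposed to compounds for 48 or 72 hr at 37 degrees Celsius. Viability read as ATP-coupled luminescence with CellTiter-Glo after 10 min at room temperature.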
(ATP-based viability assays read luminescence as a measure of living cells.)

Assay [10] has as its system C33A. Kind of assay: Primary qHTS to identify gynecologic anti-cancer compounds using libraries of approved drugs and bioactive compounds (AID 1345084). Also: nearly all actives have a fitted effect of over 55% in size. Also: potency is read from the fitted curve at half-maximal effect. The conditions noted are these: Gynecologic cancer cell panel viability, ATPlite luminescence, 48 h; series mostly up to 57.5 µM. In a few lines: (§1)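 ATP-based viability (ATPlite), 1,000 cells/well, 16 h pre-incubation, 48 h compound at 37 C, 5% CO2, 15 min RT before read.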

Assay [11] deals with Es-2. The assay is described as above. As to conditions: Gynecologic cancer cell panel viability, ATPlite luminescence, 48 h; series mostly up to 57.5 µM. An outline of the steps:
as §1

The subject of assay [12] is HeLa. The description is as above. As to conditions: Gynecologic cancer cell panel viability, ATPlite luminescence, 48 h; series mostly up to 57.5 µM. An outline of the steps: as §1
Assay [13] deals with Hek293T. Described as above. As to conditions: Gynecologic cancer cell panel viability, ATPlite luminescence, 48 h, control line for the selectivity index; series mostly up to 57.5 µM. An outline of the steps: as §1
The test system of assay [14] is JEG-3. The assay is described as above. The conditions noted are these: Gynecologic cancer cell panel viability, ATPlite luminescence, 48 h; series mostly up to 57.5 µM. In a few lines: as §1
For assay [15], the system named is Tov-21-G. The assay is described as above. As to conditions: Gynecologic cancer cell panel viability, ATPlite luminescence, 48 h; series mostly up to 57.5 µM. In a few lines: as §1
Assay [16] has as its system CASKI. The assay is described as above. The conditions noted are these: Gynecologic cancer cell panel viability, ATPlite luminescence, 48 h; series mostly up to 57.5 µM. In a few lines: as §1
Assay [17] has as its system OV90. Described as above. As to conditions: Gynecologic cancer cell panel viability, ATPlite luminescence, 48 h; series mostly up to 57.5 µM. An outline of the steps: as §1
Assay [18] concerns Tov112D. The assay is described as above. As to conditions: Gynecologic cancer cell panel viability, ATPlite luminescence, 48 h; series mostly up to 57.5 µM. An outline of the steps: as §1
The target of assay [19] is Glutathione peroxidase 1 (Homo sapiens) (UniProt P07203). Kind of assay: Primary qHTS Assay for Inhibitors of Recombinant Selenoprotein Glutathione Peroxidase 1 (GPX1) (AID 1845191). Also: nearly all actives have a fitted effect of over 65% in size. An outline of the steps: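 GR-coupled assay: compounds preincubated 30 min at room temperature with GPX1, then reaction started with CHP; final 10 nM GPX1, 1 mM GSH, 0.5 mM CHP, 0.5 mM NADPH, 100 nM GR, 0.01% BSA, pH 7.5 Tris buffer. NADPH fluorescence (340/450 nm) read at 0 and 15 min.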

Assay [20] is described as follows: qHTS drug screen for cell cycle checkpoint inhibitors in PARPi-resistant BRCA-mutant ovarian cancer cell lines. (AID 1963452; calls by dose curve). The conditions noted are these: PEO1/OlaR viability, CellTiter-Glo luminescence, 96 h, stronger effect = lower value. In a few lines:
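PEO1, PEO4 and PEO1/OlaR ovarian cancer cells, 600 per well, exposed 96 h at 37C to a dilution series. Viability read by CellTiter-Glo luminescence, normalized to DMSO and empty wells; activity summarized as Z-AUC.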

Setting [21] is: measured here: PEO1 parental Z-AUC.

Glutathione peroxidase 1 (Homo sapiens), sequence (P07203 whole entry, looked up): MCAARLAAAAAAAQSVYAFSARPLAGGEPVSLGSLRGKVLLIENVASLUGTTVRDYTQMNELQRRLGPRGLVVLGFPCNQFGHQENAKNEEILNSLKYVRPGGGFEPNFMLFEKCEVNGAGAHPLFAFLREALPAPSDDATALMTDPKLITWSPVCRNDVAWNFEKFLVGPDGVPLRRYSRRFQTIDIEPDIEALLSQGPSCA
Calcium and integrin-binding protein 1 (Homo sapiens), sequence (Q99828 whole entry, looked up): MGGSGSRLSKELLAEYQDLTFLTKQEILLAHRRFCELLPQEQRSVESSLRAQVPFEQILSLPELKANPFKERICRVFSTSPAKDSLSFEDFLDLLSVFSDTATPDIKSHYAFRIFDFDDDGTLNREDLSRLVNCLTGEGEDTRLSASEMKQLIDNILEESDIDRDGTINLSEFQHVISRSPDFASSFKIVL
Phospholipid hydroperoxide glutathione peroxidase GPX4 (Homo sapiens), sequence (P36969 whole entry, looked up): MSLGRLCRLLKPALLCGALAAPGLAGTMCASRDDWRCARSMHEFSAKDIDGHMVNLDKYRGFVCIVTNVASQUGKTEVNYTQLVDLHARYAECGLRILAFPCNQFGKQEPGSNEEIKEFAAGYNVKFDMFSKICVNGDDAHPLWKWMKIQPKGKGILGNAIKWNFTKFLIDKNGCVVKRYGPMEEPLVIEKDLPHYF

For `CCN1CCN(Cc2ccc(-c3cc4c(NC(C)c5ccccc5)ncnc4[nH]3)cc2)CC1` (configuration not stated), the Potency result in assay [1], in assay [6], in assay [7], in assay [8], in assay [10] and in assay [11] was “inactive” each time. Also, the Potency entry in assay [12], in [13] and in assay [14] was “inactive” throughout. Further, the outcome in assay [2] was inactive. Moreover, the Potency in assay [3] is 4.59 µM (active); in [4], 5.78 µM (active); in assay [5], 14.3 µM (active); in assay [9], 2.91 µM (active); in [15], 4.47 µM (active).

As for `CC1CCC2C(=CCC(O)C2(C)C)C1(C)Cc1c(O)cc(CO)c(C=O)c1O` (configuration not stated), the Potency entry in assay [1], in assay [5], in assay [6], in [7], in assay [10] and in assay [16] was “inactive” each time. In addition, the Potency entry in assay [11], in assay [12], in assay [13], in assay [14], in [17] and in [15] was “inactive” each time. In [18], the Potency entry was “inactive”. Besides, the outcome in [2] and in [9] was inactive.

As for `Cn1c(NC[C@@H](N)Cc2ccccc2)nc(-c2ccncc2)c(-c2ccc3ccccc3c2)c1=O`, the Potency result in assay [1], in assay [19], in assay [5], in [6], in assay [7] and in assay [8] was “inactive” throughout. For the same molecule, the Potency entry in [10], in [16], in assay [11], in assay [12], in assay [13] and in assay [14] was “inactive” in each case. Moreover, the Potency entry in assay [17], in assay [15] and in [18] was “inactive” throughout. The result in assay [2] was inactive. Besides, the Potency is 18.6 µM (active) in assay [3] and 26.3 µM (active) in [4]. Also, the Z-AUC was -0.2 (inactive) in assay [20], 0.768 in assay [20] (setting [21]) and 0.932 in assay [20] (measured here: PEO4 Z-AUC).

Regarding `CCN(CCCOc1ccc2c(Nc3cc(CC(=O)Nc4cccc(F)c4)[nH]n3)ncnc2c1)CCOP(=O)(O)O`, the Potency entry in assay [1], in assay [19], in [5], in assay [6], in assay [10] and in assay [11] was “inactive” each time. In addition, the Potency result in assay [12], in assay [13], in [14] and in assay [17] was “inactive” in each case. Besides, the outcome in assay [2] was inactive. For the same molecule, the Potency in assay [3] is 5.9 µM (active); in [4], 32.5 nM (active) and 37.2 nM (active); in assay [9] it was 2.06 µM (active). The Z-AUC is 1.19 (inactive) in [20], 0.684 in assay [20] (setting [21]) and 0.183 in [20] (measured here: PEO4 Z-AUC).

Take `Cc1ccc(C2(COC(=O)C(C)C)CO2)c(OC(=O)C(C)C)c1` (configuration not stated): the Potency entry in assay [1], in assay [19], in assay [5], in assay [6], in assay [7] and in [8] was “inactive” in each case. In addition, the Potency result in assay [10], in assay [16], in assay [11], in assay [12], in assay [13] and in [14] was “inactive” throughout. In addition, the Potency entry in assay [17], in assay [15] and in assay [18] was “inactive” in each case. Besides, the result in [2] and in assay [9] was inactive.

Turning to `COc1cc([C@@H](CC(=O)O)c2ccc(C)c(CN3C[C@@H](C)Oc4ccccc4S3(=O)=O)c2)cc2nnn(C)c12`, the result in assay [2] was inactive. The Potency entry in [3] and in assay [19] was “inactive” each time. Besides, the Z-AUC in [20] was 1.24 (inactive); in assay [20] (setting [21]), 0.171; in assay [20] (measured here: PEO4 Z-AUC), -0.282. In assay [9], the max response is -8.19% (inactive).
